Measured values reported in the supplement of paper PMC4709259.
± gives the standard deviation.

What was measured:
Jurkat [1] = test: mean cell size (FSC-A) relative to DMSO control (fraction of control); higher = larger cells; settings: 48 h
Summary of the method: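 Jurkat cells at 600 cells/µl were incubated for 1 h and then treated for 48h with the Enzo Screen-Well FDA Approved Drug Library v2.0 at 25µM, with DMSO at 0.9% (v/v) final. Compounds that reduced counts below 20% of controls were retested in 10-fold dilutions down to 25nM. Cell count and mean cell size, taken as forward scatter area, were measured by flow cytometry relative to solvent-only controls. Each plate carried 6-12 controls, and values are means of 3 biological replicates.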

Jurkat [2] = test: cell count relative to DMSO control (fraction of control); higher = more cells (less growth inhibition); settings: 48 h

Structure (SMILES): OC[C@@H](O)[C@@H](O)[C@H](O)[C@H](O)CO [Mannitol] (concentration: 25 µM)
- mean cell size (Jurkat [1]): 0.947 ± 0.041
- cell count (Jurkat [2]): 0.977 ± 0.097

Structure (SMILES): C[C@@H]1C[C@H]2[C@@H]3CCC4=CC(=O)C=C[C@]4(C)[C@@]3(F)[C@@H](O)C[C@]2(C)[C@H]1C(=O)CO [Desoximetasone] (concentration: 25 µM)
- mean cell size (Jurkat [1]): 0.949 ± 0.035
- cell count (Jurkat [2]): 0.764 ± 0.02

Structure (SMILES): COC(=O)C1=C(C)NC(C)=C(C(=O)OC)C1c1ccccc1[N+](=O)[O-] [Nifedipine] (concentration: 2.5 µM)
- mean cell size (Jurkat [1]): 1.02 ± 0.036
- cell count (Jurkat [2]): 0.92 ± 0.1

Structure (SMILES): Cc1ccccc1N1C(=O)c2cc(S(N)(=O)=O)c(Cl)cc2NC1C (stereo unspecified) [Metolazone] (concentration: 25 µM)
- mean cell size (Jurkat [1]): 0.997 ± 0.03
- cell count (Jurkat [2]): 0.918 ± 0.095

Structure (SMILES): NCCCCCC(=O)O [Aminocaproic Acid] (concentration: 25 µM)
- mean cell size (Jurkat [1]): 0.976 ± 0.05
- cell count (Jurkat [2]): 0.853 ± 0.1

Structure (SMILES): CN(C)CCOC(c1ccccc1)c1ccccc1.Cn1c(=O)c2[nH]c(Cl)nc2n(C)c1=O [Dimenhydrinate] (concentration: 25 µM)
- mean cell size (Jurkat [1]): 1.05 ± 0.051
- cell count (Jurkat [2]): 0.558 ± 0.15

Structure (SMILES): C[C@](N)(Cc1ccc(O)c(O)c1)C(=O)O [Methyldopa Sesquihydrate (L-Α-Methyl-Dopa Sesquihyrate)] (concentration: 25 µM)
- mean cell size (Jurkat [1]): 0.958 ± 0.027
- cell count (Jurkat [2]): 0.834 ± 0.052

Structure (SMILES): CC(C)C[C@H](NC(=O)[C@@H](Cc1c[nH]c2ccccc12)NC(=O)[C@H](Cc1ccc(O)cc1)NC(=O)[C@H](CO)NC(=O)[C@H](Cc1c[nH]c2ccccc12)NC(=O)[C@H](Cc1cnc[nH]1)NC(=O)[C@@H]1CCC(=O)N1)C(=O)N[C@@H](CCCN=C(N)N)C(=O)N1CCC[C@H]1C(=O)NCC(N)=O [Triptorelin Acetate] (concentration: 25 µM)
- mean cell size (Jurkat [1]): 0.997 ± 0.014
- cell count (Jurkat [2]): 0.458 ± 0.081
